Assay results: PubChem BioAssay (NCATS)
Records with an inconclusive call do not appear. Active and inactive are the calls of the source. Unless noted, calls come from the whole dose curve.

How the values were obtained:
[1] = qHTS for Inhibitors of the Functional Ribonucleoprotein Complex (vRNP) of Lassa (LASV) Arenavirus: LASV Primary Screen - GLuc reporter signal (AID 1347082; calls by dose curve; tested in HEK293 reporter line; note: nearly all actives have a fitted effect of over 60% in size)
[2] = qHTS for Inhibitors of the Functional Ribonucleoprotein Complex (vRNP) of Lassa (LASV) Arenavirus: Viability assay - alamar blue signal for LASV Primary Screen (AID 1347083; calls by dose curve; tested in HEK293 reporter line; note: nearly all actives have a fitted effect of over 80% in size)
[3] = qHTS for Inhibitors of the Functional Ribonucleoprotein Complex (vRNP) of Lymphocytic Choriomeningitis Arenaviruses (LCMV): Viability assay - alamar blue signal for LCMV Primary Screen (AID 1347085; calls by dose curve; tested in HEK293 reporter line; note: nearly all actives have a fitted effect of over 80% in size)
[4] = biological target: Nucleoprotein (Lymphocytic choriomeningitis virus (strain Armstrong)) (UniProt P09992); assay: qHTS for Inhibitors of the Functional Ribonucleoprotein Complex (vRNP) of Lymphocytic Choriomeningitis Arenaviruses (LCMV): LCMV Primary Screen - GLuc reporter signal (AID 1347086); note: nearly all actives have a fitted effect of over 70% in size
Nucleoprotein (Lymphocytic choriomeningitis virus (strain Armstrong)), sequence (P09992 whole entry, looked up): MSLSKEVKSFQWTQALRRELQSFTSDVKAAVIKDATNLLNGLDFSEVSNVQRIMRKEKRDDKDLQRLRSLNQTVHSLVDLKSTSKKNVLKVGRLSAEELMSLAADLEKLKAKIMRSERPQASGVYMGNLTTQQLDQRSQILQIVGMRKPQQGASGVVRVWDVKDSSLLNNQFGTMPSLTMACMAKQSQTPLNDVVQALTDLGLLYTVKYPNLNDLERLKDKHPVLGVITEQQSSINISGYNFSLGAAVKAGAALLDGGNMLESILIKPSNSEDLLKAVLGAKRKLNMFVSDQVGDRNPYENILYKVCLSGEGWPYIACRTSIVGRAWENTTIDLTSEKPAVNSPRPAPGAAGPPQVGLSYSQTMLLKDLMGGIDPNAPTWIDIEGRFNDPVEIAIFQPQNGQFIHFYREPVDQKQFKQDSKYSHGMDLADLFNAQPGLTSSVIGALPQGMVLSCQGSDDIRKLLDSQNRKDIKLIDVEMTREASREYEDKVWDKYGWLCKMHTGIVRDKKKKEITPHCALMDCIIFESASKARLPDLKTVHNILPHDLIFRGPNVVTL

Measured: Potency
Note: series mostly up to about 57 µM.

CCOc1ccc(Cc2nccc3cc(OCC)c(OCC)cc23)cc1OCC
inactive: [1] | [2] | [3]

CCN(CC)CCNc1ccc(CO)c2sc3ccccc3c(=O)c12
inactive: [1]

CCN(CC)CCOc1ccc2c(c1)C(=O)c1cc(OCCN(CC)CC)ccc1-2
inactive: [1]

Cc1ccc2c(Br)cc(Br)c(O)c2n1
inactive: [1]

O=C(Nc1ncc([N+](=O)[O-])s1)c1cccs1
inactive: [1] | [2] | [3]

CN1CCCC(CC2c3ccccc3Sc3ccccc32)C1 (configuration not stated)
inactive: [1]

OC[C@H]1O[C@@H](n2cnc3c(=S)nc[nH]c32)[C@H](O)[C@@H]1O
inactive: [1]

CN1CCC(=C2c3ccccc3Sc3ccccc32)CC1
inactive: [1] | [2] | [3] | [4]

CCOC(=O)C1=C(C)NC(C)=C(C(=O)OCC)C1c1ccccc1/C=C/C(=O)OC(C)(C)C
inactive: [1] | [2] | [3]

COCCOC(=O)C1=C(C)NC(C)=C(C(=O)OC/C=C/c2ccccc2)C1c1cccc([N+](=O)[O-])c1 (configuration not stated)
inactive: [1] | [2] | [3]

Nc1nc2ccccc2n1Cc1ccc(F)cc1
inactive: [1] | [2]

CC(COc1ccccc1)NC(C)C(O)c1ccc(O)cc1 (configuration not stated)
inactive: [1] | [2] | [3] | [4]

Oc1ccc(C(O)CNCCCCCCNCC(O)c2ccc(O)c(O)c2)cc1O (configuration not stated)
inactive: [1] | [2] | [3] | [4]

CC(C)OC(=O)c1cc2c(OCC(O)CNC(C)(C)C)cccc2[nH]1 (configuration not stated)
inactive: [1] | [2] | [3] | [4]

Cc1cc(C)c(/C=C2\C(=O)Nc3ccccc32)[nH]1
inactive: [1] | [2] | [3] | [4]

CC(C)C[C@@H]1[C@H](c2ccccc2)OC(=O)N1CCCN1CCCCCC1
inactive: [1] | [2] | [3] | [4]

C#CCN(C)Cc1ccccc1
inactive: [1] | [2] | [3] | [4]

C[C@H](O)C(=O)Nc1c(I)c(C(=O)NC(CO)CO)c(I)c(C(=O)NC(CO)CO)c1I
inactive: [1] | [2] | [3] | [4]

CCOc1c(N2CCOCC2)cnn(C)c1=O
inactive: [1] | [2] | [3] | [4]

O=C(CCNNC(=O)c1ccncc1)NCc1ccccc1
inactive: [1] | [2] | [3] | [4]

O=C(O)[C@H](O)[C@@H](O)[C@H](O[C@@H]1O[C@H](CO)[C@H](O)[C@H](O)[C@H]1O)[C@H](O)CO
inactive: [1] | [2] | [3] | [4]

Cn1cc(C(=O)[C@@H]2CCc3nc[nH]c3C2)c2ccccc21
inactive: [1] | [2] | [3] | [4]

CN1CCN(C2=Nc3cc(F)ccc3Cc3ccccc32)CC1
inactive: [1] | [2] | [3] | [4]

Cc1ccc(S(=O)(=O)NC(=O)NC2CCCC2)cc1
inactive: [1] | [2] | [3] | [4]

CCN(CC)C(=O)c1cccc(C)c1
inactive: [1] | [2] | [3] | [4]

CCOCCn1c(N2CCCN(C)CC2)nc2ccccc21
inactive: [1] | [2] | [3] | [4]

CC(=O)Nc1ccc(S(=O)(=O)Nc2ccc([N+](=O)[O-])cc2)cc1
inactive: [1] | [2] | [3] | [4]

CCCCNc1ccc(C(=O)OCCN(CC)CC)cc1
inactive: [1] | [2] | [3] | [4]

COc1cc([C@H]2Oc3cc([C@H]4Oc5cc(O)cc(O)c5C(=O)[C@@H]4O)ccc3O[C@@H]2CO)ccc1O
inactive: [1] | [2] | [3] | [4]

C[C@H](CCC(=O)O)[C@H]1CC[C@H]2[C@@H]3C(=O)C[C@@H]4CC(=O)CC[C@]4(C)[C@H]3CC(=O)[C@]12C
inactive: [1] | [2] | [3] | [4]

C[N+]1(CC2COC(c3ccccc3)(c3ccccc3)O2)CCCCC1 (configuration not stated)
inactive: [1] | [2] | [3] | [4]

CN(C)CCOC(c1ccccc1)c1ccc(Br)cc1 (configuration not stated)
inactive: [1] | [2] | [3] | [4]

CCN(CC)CC(=O)Nc1c(C)cccc1C
inactive: [1] | [2] | [3] | [4]

NC[C@H]1O[C@H](O[C@H]2[C@H](O)[C@@H](O[C@H]3O[C@H](CO)[C@@H](O)[C@H](N)[C@H]3O)[C@H](N)C[C@@H]2N)[C@H](N)[C@@H](O)[C@@H]1O
inactive: [1] | [2] | [3] | [4]

CC(=O)OC/C=C(C)/C=C/C=C(C)/C=C/C1=C(C)CCCC1(C)C
inactive: [1] | [2] | [3] | [4]

CCCC(=O)O[C@]1(C(=O)CC)CC[C@H]2[C@@H]3CCC4=CC(=O)CC[C@]4(C)[C@H]3[C@@H](O)C[C@@]21C
inactive: [1] | [2] | [3] | [4]

O=c1oc2c(O)c(O)cc3c(=O)oc4c(O)c(O)cc1c4c23
inactive: [1] | [2] | [3] | [4]
